In the library only some 4.5% were active in any assay of this set; here they are far more common.
NTMT1 inh: blocks human N-terminal methyltransferase 1 activity | Potency, µM (top dose mostly 114 µM), inactives show at the top dose activity change, negative = inhibition, actives largely listed as inhibitors | AID 1645870 | 59,000 tested, 2.5% active | Q9BV86 | NTMT1 MTase-Glo SAH luminescence, purified enzyme;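 note: potency is the fitted concentration of half-maximal effect; plate controls were DMSO vehicle for no effect and no enzyme for full effect; nearly all actives have a fitted effect of over 65% in size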
Target sequence (Q9BV86 whole entry, looked up): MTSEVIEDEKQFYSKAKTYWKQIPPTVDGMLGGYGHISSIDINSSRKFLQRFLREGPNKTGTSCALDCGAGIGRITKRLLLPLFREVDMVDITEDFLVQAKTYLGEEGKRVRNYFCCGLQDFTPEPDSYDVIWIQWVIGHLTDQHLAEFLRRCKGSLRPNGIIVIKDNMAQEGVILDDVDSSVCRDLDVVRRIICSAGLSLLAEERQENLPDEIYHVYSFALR
HTT-AS promoter: activates huntingtin-antisense promoter activity | AID 1508624 | HEK293 HTT-AS promoter firefly luciferase reporter, 24 h; response scale: percent change from vehicle, -100% = no light | Potency, µM (series often up to 57.5 µM), for inactives: at the top dose activity change, positive = activation, hits mostly activators | 48,000 tested, 0.24% active; note: potency is the fitted concentration of half-maximal effect; nearly all actives have a fitted effect of over 55% in size
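Luminescence was read after Dual-Glo reagent and a 10 min room-temperature incubation. Values were normalized to vehicle (0% activity) and zero RLU (-100% activity). Reporter HEK293 cells had been exposed to compounds (up to 57.5 uM final) for 24 h.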
HTT prom inh: inhibitors of huntingtin promoter activity; HEK293 HTT promoter firefly luciferase reporter, 24 h; Potency, µM (top dose mostly 57.5 µM), inactives show at the top dose activity change, negative = inhibition, hits mostly inhibitors; 48,000 tested, 0.93% active; AID 1508623; note: potency is the fitted concentration of half-maximal effect; nearly all actives have a fitted effect of over 50% in size
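HEK293 cells carrying firefly luciferase reporters were seeded at 2,500 per well in Opti-MEM and cultured for 24 h. They were then treated with compounds at up to 57.5 uM final for 24 h at 37 degrees C before Dual-Glo luminescence readout.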
SKOV3 invasion: ovarian cancer metastasis inhibition, 3D TME model | SKOV3ip1-GFP adhesion/invasion on 3D omental model, fluorescence | Potency, µM (top dose mostly 45.8 µM), for inactives: at the highest dose activity change, negative = inhibition, most hits filed as inhibitors | 46,000 tested, 0.1% active;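 note: potency is the fitted concentration of half-maximal effect; plate controls were DMSO wells for no effect and tomatine positive control wells for full effect; nearly all actives have a fitted effect of over 65% in size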
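qHTS, 4-pt dose (0.36-46 umol/L); SKOV3ip1-GFP, 1,200 cells/well, no FBS; primary omental fibroblast/mesothelial co-culture 48 h pre-grown; 2 h RT + 16 h 37 C; PBS wash, 4% PFA; GFP count 488/509 nm.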
DRV1 agonist: activates human resolvin D1 receptor GPR32; CHO-K1 GPR32 beta-arrestin PathHunter luminescence, 90 min; zero percent set by DMSO-only wells; activation, % at 76.9 µM; 48,000 tested, 2.5% active; AID 1346428;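 active = activation of at least 60% and not above a set upper limit, about 1 call in 100 departs from these limits; inconclusive = activation of 40% to 60%, or above that upper limit; inactive = activation under 40%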; note: 0% is about no effect
Target sequence (O75388 whole entry, looked up): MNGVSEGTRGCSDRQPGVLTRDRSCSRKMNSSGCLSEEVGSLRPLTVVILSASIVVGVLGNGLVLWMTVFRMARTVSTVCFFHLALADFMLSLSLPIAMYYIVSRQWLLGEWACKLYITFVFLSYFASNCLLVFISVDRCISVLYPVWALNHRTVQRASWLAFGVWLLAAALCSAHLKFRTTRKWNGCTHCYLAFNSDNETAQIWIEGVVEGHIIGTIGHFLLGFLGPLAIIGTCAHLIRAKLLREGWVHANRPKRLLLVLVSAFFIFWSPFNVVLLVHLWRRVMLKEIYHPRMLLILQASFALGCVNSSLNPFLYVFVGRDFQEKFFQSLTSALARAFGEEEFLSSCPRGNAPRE
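PathHunter enzyme-fragment complementation, CHO-K1 GPR32 stable line; 2,500 cells/well, overnight attach; cpd 90 min 37 °C 5% CO2; detection reagent 1 h RT; chemiluminescence. DMSO = EC0.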
An asterisk follows results filed as active; i = inactive; ? = inconclusive; . = not tested or not shown; ! = repeats disagree; [ ] = dose if it differs, or a comment. Unless noted, calls come from the whole dose curve; as a rule, active = well fitted curve in the direction sought with a large enough effect; inconclusive = small, poorly fitted or top-dose-only effect, or another doubt; inactive = no such curve, though single readings can be large; an effect the other way counts as inactive or inconclusive.

SMILES | NTMT1 inh | HTT-AS promoter | HTT prom inh | SKOV3 invasion | DRV1 agonist
CO[C@@H]1CC(OC2CCC3(C)C(CCC45CCC(C6=CC(=O)OC6)C(C)(CCC43)C5=O)C2)O[C@H](C)[C@@H]1O[C@@H]1O[C@H](CO[C@@H]2O[C@H](CO)[C@@H](O)[C@H](O)[C@H]2O)[C@@H](O)[C@H](O)[C@H]1O (stereo not given in full) | -1%[12.6 µM] | . | . | . | .
COc1ccc(N2CCN(C(=O)c3cc4c(=O)n(Cc5ccccc5)ccc4nc3C)CC2)cc1 | ? | -22% | ? | 1% | -1
COc1ccc(Cl)cc1NC(=O)COc1cccc2c(=O)n(C)ccc12 | -6% | -7% | 0% | 3% | -3
Cc1ccc(NC(=O)c2ccc(F)c(S(=O)(=O)NCCc3ccccc3)c2)cc1F | 2% | -39% | 28µM* | i | 20
CCCC(O)c1nc2ccccc2n1CCCOc1ccc(Cl)cc1 (stereo not given) | 12% | -39% | ? | i | 68*
O=C1Nc2ccc(I)cc2/C1=C/c1cc(Br)c(O)c(Br)c1 | 3.5µM* | . | . | . | -23
COc1ccc(-c2cn3c(n2)sc2cc(C(=O)Nc4cc(OC)cc(OC)c4)ccc23)cc1 | -8% | -17% | ? | i | -5
COc1ccc2nc(NC(=O)c3nc(S(=O)(=O)Cc4ccccc4F)ncc3Cl)sc2c1 | -4% | -15% | 7% | 7.1µM* | -15
CCOc1cc2c(c(F)c1OCC)C(=N)N(CC(=O)c1cc(N3CCOCC3)c(OC)c(C(C)(C)C)c1)C2 | 32µM*! | -31% | ? | -27% | .
Cc1cccc(N2CCN(C(=O)c3nn(C)c4c3CS(=O)(=O)c3ccccc3-4)CC2)c1C | -1% | -27% | ? | -18% | 3
CC(C)CCn1c(=O)c2sccc2n2c(CCCC(=O)Nc3ccc(C(C)C)cc3)nnc12 | 19% | -9% | -14% | 1% | -14
COc1cc(C(=O)Nc2ccc3nc4n(c(=O)c3c2)CCCCC4)cc(OC)c1OC | 50µM* | -11% | -14% | 3% | 6
O=c1[nH]c2ccc(NCc3ccc(-c4ccccc4F)o3)cc2[nH]1 | 9% | -60% | 28µM* | 1% | -1
Cc1ccc(C(=O)NC(c2ccco2)c2cc(Cl)c3cccnc3c2O)cc1 (stereo not given) | 12% | . | . | . | .
Cc1ccc(NC(=O)Cn2c(=O)oc3cc(S(=O)(=O)NCc4ccccc4)ccc32)cc1 | -2% | -31% | ? | -19% | 81*
O=C(Cc1ccc(Cl)c(Cl)c1)Nc1ccc(S(=O)(=O)Nc2cncnc2)cc1 | 17% | . | . | . | .
COc1cccc(CN2CCc3nc(Nc4ccc5c(c4)OCCO5)ncc3C2)c1OC | 5% | -8% | ? | 11% | 86*
O=C1Nc2ccccc2/C1=C/c1cc(Cl)c(O)c(Cl)c1 | 35µM*! | . | . | . | .
CC(=O)c1cccc(NC(=O)CSc2nnc3ccc(-c4ccc(C)cc4)nn23)c1 | -19% | 1% | -17% | -18% | -6
C=C(C)C(=O)O[C@H]1[C@H]2C(=C)C(=O)O[C@@H]2C[C@@H](C)/C=C\C(=O)[C@](C)(O)[C@@H]1OC(C)=O | 12%[29.8 µM] | . | . | . | .
O=S(=O)(O)c1cc(I)c(O)c2ncccc12 | ? | -3% | 8% | . | 105*
Clc1ccccc1-c1nc(-c2ccncc2)no1 | ? | ? | 30% | . | 45
C=CC(=O)N1CCC[C@H](n2c(=O)n(-c3ccc(Oc4ccccc4)cc3)c3c(N)ncnc32)C1 | 89µM* | . | . | . | .
Cc1cc(C)c(NC(=O)c2sc3nc(C)cc(C)c3c2N)c(C)c1 | 13% | -38% | 55% | -1% | 38
COc1ccccc1C1NC(=O)c2n[nH]c(-c3cccs3)c21 (stereo not given) | ? | -33% | ? | 2% | 104*
SMILES | NTMT1 inh | HTT-AS promoter | HTT prom inh | SKOV3 invasion | DRV1 agonist
Cc1cc(NC(=O)c2cc(Cl)ccc2Cl)ccc1-c1cc2ccccc2oc1=O | 7% | -34% | 10µM* | -15% | -7
O=C1Nc2ccc(I)cc2C1=Cc1cc(Br)c(O)c(Br)c1 | 17µM* | 1% | -3% | 14% | .
Clc1cccc(-c2nc3ccccn3c2Nc2ccc3c(c2)OCCO3)c1 | 4µM* | -19% | 7% | -6% | -7
O=c1c2sc3ccccc3c2n(Cc2ccccc2)c(=O)n1Cc1ccccc1 | 4% | -9% | -12% | 2% | -3
Cc1ccc(CNS(=O)(=O)c2cc3c(cc2Cl)NC(=O)CO3)o1 | 89µM* | -4% | 3% | -17% | -8
Cc1ccc(C(N)=O)cc1Nc1nccc(-c2cn(C(C)C)c3cnccc23)n1 | 11µM* | -30% | ? | -13% | .
COc1ccc2nc(NC(=O)c3nc(S(=O)(=O)Cc4ccccc4)ncc3Cl)sc2c1 | 9% | -55% | -30% | ? | -18
Cc1ccc(-c2nc3cc(NC(=O)Cc4ccc(Cl)cc4)ccc3o2)cc1 | -24% | 7% | 10% | 0% | -5
OCc1cnc(SCc2ccccc2F)n1Cc1ccc(F)cc1 | -8% | -31% | -21% | -5% | 94*
CCOC(=O)Cc1ccc(NC(=O)n2ncc3c(C)cccc32)cc1 | . | . | . | 3% | 45
Cc1ccc(S(=O)(=O)Nc2ccc3[nH]c(=O)sc3c2)cc1C | -5% | -21% | ? | 3% | 3
Cc1csc2nc(COC(=O)c3ccccc3NC(=O)c3cccc(Br)c3)cc(=O)n12 | -1% | -45% | ? | -19% | 9
COc1ccc(NC(=O)CCc2nnc3n(C)c(=O)c4sccc4n23)cc1 | 6% | 1% | 8% | -16% | -9
COc1ccccc1NC(=O)CSc1nnc(NC(=O)Nc2ccc(C)cc2)s1 | 5% | -27% | ? | -24% | 78*
CC(=O)Nc1ccc(NC(=O)Nc2sc3nc4n(c(=O)c3c2C)CCC(C)CC4)cc1 (stereo not given) | . | . | . | 1% | -4
O=C(O)/C(S)=C/c1ccc(I)cc1 | 79µM* | . | . | . | .
NS(=O)(=O)c1ccc(Cc2c(-c3cccc(-c4ccccc4)c3)nn(-c3nc(C(=O)O)cs3)c2CC2CC2)cc1 | 45µM* | . | . | . | .
Cc1cccc(NC(=O)c2ccc(-c3ccccc3)s2)c1 | -11% | 25% | 45% | -1% | -9
Clc1ccc(C(c2ccc(Cl)cc2)n2cc[n+](CC(OCc3ccc(Cl)cc3Cl)c3ccc(Cl)cc3Cl)c2)cc1 (stereo not given) | 30µM* | -57% | ? | ? | -3
CCOc1ccc(CNCc2c(C(=O)O)n(Cc3ccc(C)cc3)c3cc(C)ccc23)cc1 | 16% | -42% | ? | -25% | 64*
Cc1noc(C)c1-c1ccc2ncnc(NCc3ccc(C(F)(F)F)o3)c2c1 | 6%[57.5 µM] | . | . | . | .

High-throughput results deposited in PubChem BioAssay by National Center for Advancing Translational Sciences (NCATS).
